Results on 43 compounds are retold here after PubChem BioAssay (NCI).

Compounds without any hit were thinned out: in the full panel of roughly 79,000, 15% have a hit. Unmarked numbers belong to inactive results. The source made the active and inactive calls. Cut-off read from the data, not from the text of the source: active = growth inhibition above about 70%; inactive = the rest.

The nature of assay [1]: NCI Yeast Anticancer Drug Screen. Data for the rad50 strain (AID 155).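 Note: 0% = growth of vehicle-only cultures of the same strain.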 To be noted: S. cerevisiae rad50 strain growth inhibition; at 50.0 µM; stronger effect = higher value. The method, boiled down: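 Yeast carrying a defined DNA repair defect were exposed to test compounds, and growth was compared with vehicle-treated controls to give percent inhibition.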
Assay [2] can be described thus: NCI Yeast Anticancer Drug Screen. Data for the mec2-1 strain (AID 157). To be noted: S. cerevisiae mec2-1 strain, at 50.0 µM, stronger effect = higher value. The method, boiled down:
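Readout is yeast growth inhibition, normalised to vehicle-treated controls, in the mec2-1 strain exposed to compound.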

Assay [3] in a line: NCI Yeast Anticancer Drug Screen. Data for the sgs1 mgt1 strain (AID 161).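 Note: 0% = growth of cultures given vehicle only.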 To be noted: S. cerevisiae sgs1 mgt1 strain, at 50.0 µM, stronger effect = higher value. The method, boiled down: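 Growth of a repair-deficient yeast mutant was monitored after compound treatment and expressed as inhibition relative to vehicle-treated cultures.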
A short description of assay [4]: NCI Yeast Anticancer Drug Screen. Data for the cln2 rad14 strain (AID 165).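 Note: 0% = growth equal to vehicle treated cultures.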 To be noted: S. cerevisiae cln2 rad14 strain, at 50.0 µM, stronger effect = higher value. Put shortly: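 Relative to vehicle controls, growth inhibition of compound-treated cln2 rad14 yeast was recorded.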
Assay [5] in a line: NCI Yeast Anticancer Drug Screen. Data for the bub3 strain (AID 167). To be noted: S. cerevisiae bub3 mutant strain, at 50.0 µM, stronger effect = higher value. The method, boiled down:
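Compounds were applied to a genetically altered yeast strain carrying a cell-cycle control defect. Growth inhibition was scored against vehicle-treated controls.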

Assay [6] in a line: NCI Yeast Anticancer Drug Screen. Data for the mlh1 rad18 strain (AID 175). To be noted: S. cerevisiae mlh1 rad18 strain growth inhibition; at 50.0 µM; stronger effect = higher value. The method, boiled down:
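Test agents were incubated with a yeast strain of defined genotype (DNA damage repair defect). Inhibition of growth was derived by comparison with vehicle-exposed cultures.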

Regarding `CC(C)=NNC(N)=S`, the growth inhibition in assay [1] is 2.45%; in assay [2] it was -9.4%; in assay [3], -23.9%; in assay [4], -22.8%; in assay [5] it was 2.35%.
For the compound `CCOC(=O)C/C(C)=N\O`, the growth inhibition in assay [1] is 4.05%; in assay [2] it was -11.3%; in assay [3], 7.9%; in assay [4] it was 8.45%; in assay [5] it was 9.15%; in assay [6] it was 2.4%.
For the compound `O=c1[nH]c(O)c(/C=C2/C=Nc3ccccc32)[nH]1`, the growth inhibition was 0.45% in assay [1]; -5.85% in assay [2]; -8.35% in assay [3]; -15.2% in assay [4]; 4.1% in assay [5].
The corresponding values for `Cc1ccccc1N=C(c1ccccc1)C1C(=O)c2ccccc2C1=O` are -20.6%, 19.4%, 42.2%, 29% and 49.2%.
The corresponding values for `CN(C)C(C)(C)CC(C)(C)C` are 35.7%, 4%, 15.7%, 4.85% and 17.3%.
Consider `COC(=O)c1cccc(Br)c1`, for which the growth inhibition in assay [1] is -4.4%; in assay [2], 1.5%; in assay [3] it was -4.75%; in assay [4], -29.5%.
Regarding `CN(C)CCN(C)CC(C)(C)C(=O)/C=C/c1ccc(Cl)cc1`, the growth inhibition in assay [1] is 27.9%; in assay [2] it was 3%; in assay [3], 9%; in assay [4], -2.65%; in assay [5], 19.7%; in assay [6], 31.8%.
On to `O=C(O)COCC(=O)O`, for which the growth inhibition in assay [1] was 34.1%; in assay [2], -15.2%; in assay [3] it was -11.4%; in assay [4], -53.2%; in assay [5], 5.85%.
Turning to `CCc1ccc(/C(C#N)=C/C=C/c2ccccc2)cc1`, the growth inhibition is 8.9% in assay [1]; -12.2% in assay [2]; 20.6% in assay [3]; -2.9% in assay [4]; 38% in assay [5].
The corresponding values for `O=[N+]([O-])c1ccc(-c2ncc(-c3ccc(Br)cc3)o2)cc1` are -0.1%, -3.3%, 21.9%, 11.6% and 17.2%.
Taken in the same sequence, the figures for `CCOC(=O)c1cc(/C=C/c2cccc(Cl)c2)on1` were 57.2%, 27.6%, 25.9%, 26.1% and 8.1%.
On to `OCc1ccc(-c2ccc(-c3ccc(CO)s3)o2)s1`, for which the growth inhibition was 31.1% in assay [1]; 3.55% in assay [2]; 39.9% in assay [3]; 31.9% in assay [4]; 25.3% in assay [5]; 90.7% (active) in assay [6].
Consider `CCOC(=O)c1coc(C(=O)OCC)c1C(=O)OCC`, for which the growth inhibition in assay [1] is -4.95%; in assay [2], -18.1%; in assay [3] it was 5.25%; in assay [4], -3.05%; in assay [5], 4.6%.
Turning to `COc1cc(C2c3cc4c(cc3C3OC(=O)C2C3CO)OCO4)cc(OC)c1OC` (stereo not given), the growth inhibition was -7.4% in assay [1]; -9.95% in assay [2]; -14.5% in assay [3]; 6.25% in assay [4]; -19.5% in assay [5].
Consider `CCN=c1cc2sc3cc(NCC)c(C)cc3nc-2cc1C`, for which the growth inhibition in assay [1] is -22.1%; in assay [2], -35.8%; in assay [3], -16.4%; in assay [4], -14.4%; in assay [5], -15.4%.
Taken in the same sequence, the figures for `Cc1cc(N2CCC(N3CCCC3)CC2)nc(/N=C(\N)Nc2ccc(Cl)c(Cl)c2)n1` were 18.1%, -2.25%, -6.05%, -3.7% and 4%.
Take `Clc1ccc(-c2n[nH]c3c2Cc2ccccc2-3)cc1Cl`: the growth inhibition in assay [1] is -5.1%; in assay [2], -10.8%; in assay [3] it was 16.4%; in assay [4], 16.4%; in assay [5], 11.8%.
On to `COc1cc2cc(c1Cl)N(C)C(=O)C[C@H](OC(=O)[C@H](C)N(C)C(C)=O)[C@]1(C)O[C@H]1[C@H](C)[C@@H]1C[C@@](O)(NC(=O)O1)[C@H](OC)C=C/C=C(\C)C2`, for which the growth inhibition in assay [1] is 12.1%; in assay [2], -11.4%; in assay [3], 6.55%; in assay [4] it was 14.1%; in assay [5] it was 5.9%.
Taken in the same sequence, the figures for `CC(=O)OCCC(C)CCC=C(C)C` (stereo not given) were 14.7%, 19.1%, -19.9%, -18.1% and -16.9%.
Take `C=C[Si](OC(C)=O)(OC(C)=O)OC(C)=O`: the growth inhibition in assay [1] is 27.2%; in assay [2], -13.2%; in assay [3] it was 0.85%; in assay [4] it was 14.7%; in assay [5], 13.7%.
Consider `CC1OC(Oc2c(-c3ccc(O)c(O)c3)oc3cc(O)cc(O)c3c2=O)C(O)C(O)C1O` (stereo not given), for which the growth inhibition in assay [1] was 21.4%; in assay [2], -8.25%; in assay [3], 14.2%; in assay [4], 8.6%; in assay [5], 20.9%.
The corresponding values for `OC1OC(COC(c2ccccc2)(c2ccccc2)c2ccccc2)C(O)C(O)C1O` (stereo not given) are -11.9%, -0.95%, -16.6%, 14.4% and -3.7%.
Taken in the same sequence, the figures for `CCOc1ccc(/C=C/C(=O)c2ccccc2)cc1` were -9.9%, -15.9%, 24.6%, -20.1% and 22.4%.
Taken in the same sequence, the figures for `O=C(NCCNC(=O)c1ccc(Cl)cc1Cl)c1ccc(Cl)cc1Cl` were -9.25%, -10.8%, -4%, -42.2% and -1.25%.
For the compound `CCOc1ccc(I)cc1`, the growth inhibition was 10.9% in assay [1]; 11.8% in assay [2]; -17.5% in assay [3]; 36.8% in assay [4]; -0.75% in assay [5].
For the compound `O=c1cc(-c2ccccc2)nc2cc(-c3ccco3)[nH]n12`, the growth inhibition is -8.1% in assay [1], -14.7% in assay [2], -6.05% in assay [3] and 7.9% in assay [4].
In the case of `CCOC(=O)CCCC(=O)OCC`, the growth inhibition in assay [1] is 20.8%; in assay [2], -8.1%; in assay [3], 1.65%; in assay [4] it was 7.7%; in assay [5], 22.8%.
As to `Cc1ccc(C(=O)N/N=C/c2ccc3c(c2)OCO3)cc1`, the growth inhibition in assay [1] was 18.1%; in assay [2] it was 8.35%; in assay [3], 4.15%; in assay [4], 10.8%; in assay [5] it was 6.2%.
Taken in the same sequence, the figures for `COc1ccc(C2OC(N)=C(O)C2=O)cc1OC` (stereo not given) were -4.25%, -23.1%, -14.4%, 11.2% and -30.1%.
Taken in the same sequence, the figures for `O=c1cc(-c2ccccc2)oc2c1ccc1ccccc12` were 11%, 34.1%, 21.9%, -90.3% and 52.5%.
Taken in the same sequence, the figures for `O=C(O)C(O)c1ccccc1` (stereo not given) were 20.2%, -7.65%, -5.7%, -48% and 11.3%.
For `CN(C)c1ccc(S(=O)(=O)O)cc1`, the growth inhibition in assay [1] is 1.3%; in assay [2] it was -3.65%; in assay [3] it was 6.65%; in assay [4], 10%.
Regarding `CCCCCCCCCCCCCC(=O)Oc1ccc[nH]c1=O`, the growth inhibition in assay [1] was -12.2%; in assay [2], -19.6%; in assay [3], -15.9%; in assay [4] it was 11%; in assay [5], 0.65%.
The corresponding values for `CC(=O)OC(C(=O)O)c1ccccc1` (stereo not given) are 15.9%, -12.1%, 0.25%, 13.8% and -8%.
For the compound `CCOC(=O)c1ccc(Nc2sc(C(=O)c3cccc([N+](=O)[O-])c3)c(N)c2C#N)cc1`, the growth inhibition is -9.95% in assay [1], -9.95% in assay [2], -0.95% in assay [3] and 5.75% in assay [4].
On to `CCN1C(=O)/C(=C/C=C/N(C)c2ccccc2)SC1=S`, for which the growth inhibition was 0.9% in assay [1]; -13.3% in assay [2]; 3.25% in assay [3]; 9.05% in assay [4]; 20.9% in assay [5].
Regarding `Oc1ccc(N=Nc2ccc(Br)cc2)c(O)c1`, the growth inhibition in assay [1] is 4.15%; in assay [2] it was 31.3%; in assay [3] it was 30.2%; in assay [4], -20.1%; in assay [5], 33.6%.
On to `N#CC1(Nc2ccc3c4c(cccc24)CC3)CCCCC1`, for which the growth inhibition in assay [1] is 0.8%; in assay [2] it was 7.2%; in assay [3], 15.1%; in assay [4], 16%; in assay [5], 26.2%; in assay [6], 12.5%.
For the compound `O=C(O)/C=C/C(=O)NCc1ccccc1`, the growth inhibition is 34.6% in assay [1]; 42.6% in assay [2]; 48% in assay [3]; 1.4% in assay [4]; 44.4% in assay [5]; 26.7% in assay [6].
`CC(=O)OCC1CCCO1` (stereo not given): the growth inhibition in assay [1] is -24.9%; in assay [2], -9.45%; in assay [3], -21.1%; in assay [4] it was -44.1%; in assay [5], 19.6%; in assay [6], -32%.
Consider `CC(=O)Nc1ccc(NC(C)=O)c2c1C(=O)c1ccccc1C2=O`, for which the growth inhibition in assay [1] is 5.55%; in assay [2], -24.1%; in assay [3] it was -10.3%; in assay [4], 2.15%; in assay [5], -19.3%; in assay [6], 23.9%.
On to `CC(=O)c1ccc(N=C(C#N)C2=C(O)c3ccccc3C2=O)cc1`, for which the growth inhibition is 15.7% in assay [1]; -12.4% in assay [2]; 25.8% in assay [3]; 14.2% in assay [4]; 10.9% in assay [5]; 13.3% in assay [6].
`Cc1ccc(Cl)cc1NC(=O)N(C)CCO`: the growth inhibition in assay [1] was 6.3%; in assay [2] it was 7.65%; in assay [3], 9.9%; in assay [4] it was 16.6%; in assay [5] it was 4.05%; in assay [6], 22.7%.
